# Screening data: PubChem, Sanford-Burnham Center for Chemical Genomics
# Most compounds without a hit are left out; they make up all but 28% or so of the library.
# CYP2C9 inhib: human CYP2C9 inhibition. P11712. CYP2C9 Supersomes, luciferin-H conversion, luminescence. inhibition, % at 5 µM. 96,000 compounds, 20% hits. AID 777;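 active means blocking of liver enzyme CYP2C9 beyond about 50% at 5 µM, limit read from the data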
# CD11b adhes inh: CD11b/CD18-fibrinogen binding inhibition | P05107+P11215 | K562 CD11b/CD18 adhesion to fibrinogen, ATPlite luminescence; Mn2+ added to activate the integrin | inhibition, % at 10 µM | 93,000 compounds, 0.54% hits;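 active means primary inhibition of 50% or more at 10 µM, then 40% or more on retest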
# CYP2C19 activ: cytochrome P450 2C19 (human) activation | P33261 | recombinant CYP2C19, luciferin-H EGE luminescence; hits give high values; 0 = fully inhibited enzyme, 1 = untreated enzyme | activation factor at 5 µM | 96,000 tested, under 10 active | AID 1025;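 active means activation factor of at least 2 at 5 µM in the primary screen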;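 further: 0 = wells with 2.5 mM tranylcypromine and 1 = vehicle-only wells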
# CYP2C9 activ: CYP2C9 (human) activation; recombinant CYP2C9, luciferin-H conversion, luminescence; hits give high values; factor 1 = untreated enzyme, 0 = blocked; P11712; activation factor at 5 µM; 96,000 compounds, 1.4% hits;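 active means activation factor of 2 or more for CYP2C9 at a 5 µM dose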;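 further: 0 = sulfaphenazole-blocked wells and 1 = vehicle-only wells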
# Mac1 fbg enh: increases human CD11b/CD18 adhesion to fibrinogen; P05107+P11215; K562 CD11b/CD18 adhesion to fibrinogen, ATPlite luminescence; activation, % at 10 µM; 93,000 compounds, 0.07% hits; AID 1499;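 active means 10 µM primary screen giving 50% or more activity, confirmed by 40% or more on retest at that dose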
# CYP2C19 inhib: blocks human cytochrome P450 2C19. 96,000 compounds, 21% hits. inhibition, % at 5 µM. CYP2C19 Supersomes, luciferin-H EGE luminescence, 30 min. AID 778. P33261;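 active means CYP2C19 inhibition above a set limit at 5 µM in the primary screen, cut at about 50% in these data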;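 further: plate controls were negative control wells for no effect and 2.5 mM tranylcypromine positive control for full effect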
# * hit, by the source's call; x = not tested or not shown.
SMILES,CYP2C9 inhib,CD11b adhes inh,CYP2C19 activ,CYP2C9 activ,Mac1 fbg enh,CYP2C19 inhib
COc1cccc(NC2c3ccccc3C(=O)N2Cc2ccco2)c1 (stereo not given),57.2*,-10.7,0.6,0.4,-0.6,41.1
CC1Cc2nc(SCC(=O)NCc3ccccc3)n(Cc3ccccc3)c(=O)c2S1 (stereo not given),47.2,18.4,1,0.5,-2.9,1.5
CC(C)(C)CC(=O)NCc1ccc(F)cc1,17.5,-12.6,0.5,0.8,-0.6,52.7*
O=C(NCC(F)(F)F)Nc1ccccn1,-14.7,13.4,1.1,1.1,-0.9,-7.0
CN(C)CCN1C(=O)C(=O)/C(=C(/O)c2ccc(F)cc2)C1c1ccccc1F (stereo not given),0.6,32.6,1,1,-0.1,-4.7
CCOC(=O)C1CCCCN1Cc1ccc(C(F)(F)F)cc1 (stereo not given),62.2*,-6.5,0,0.4,0.2,97.0*
CC1=CCC(C(=O)O)(C(=O)N/N=C/c2cccs2)C(c2ccc(Cl)cc2)C1 (stereo not given),44.4,-1.9,1,0.6,-4.8,1.3
CS(=O)(=O)N(Cc1ccc(Cl)cc1)c1ccc(C(=O)N2CCN(c3ccccc3)CC2)cc1,98.3*,-1.6,0.1,0,-0.4,90.9*
N#Cc1c(NC(=O)CSC2=NCCS2)sc2c1CCCC2,3.6,6.2,1.1,1,-1.1,-7.4
COc1ccc(NC(=O)Nc2ccc(Cc3ccncc3)cc2)cc1OC,78.3*,-10.7,0.2,0.2,0.6,76.8*
Cc1c(C(=O)O)[nH]c2c1C(=O)CC(c1ccc(Cl)cc1)C2 (stereo not given),2.2,-6.9,0.9,1,1.7,5.0
Cc1c(Cl)cccc1N1C(=O)C2ON(c3ccccc3)C(c3cccnc3)C2C1=O (stereo not given),42.0,-8.1,0.4,0.6,0.1,56.4*
Cc1c(OC(=O)CNC(=O)OC(C)(C)C)ccc2c3c(c(=O)oc12)CCC3,-173.3,-8.0,0.6,2.7*,5.1,40.8
Clc1ccc(Sc2ccc(/C=N/n3cnnc3)o2)cc1,48.1,-11.6,0.2,0.5,5.9,77.4*
Cc1ccc(-c2nn(-c3cc(Cl)ccc3[N+](=O)[O-])c(=O)c3ccccc23)cc1C,32.6,x,0.8,0.7,x,23.5
COc1ccc(NS(=O)(=O)c2ccc3c(c2)CCC(=O)N3)c(OC)c1,14.0,8.9,0.8,0.9,-3.1,21.5
Cn1c(=O)n(Cc2ccccc2F)c(=O)c2c1nc1n2CCCN1CCc1ccccc1,16.7,-8.0,0.7,0.8,-3.5,33.1
COc1ccc(OCCSc2nnc(CCNC(=O)c3ccc(OC)cc3)n2C)cc1,24.4,x,0.9,0.8,x,11.1
COc1ccc(CCNC(=O)COc2ccc(S(=O)(=O)N3CCOCC3)cc2)cc1,34.1,0.3,0.8,0.7,-1.4,23.6
c1ccc(-c2cc(N3CCCCC3)ncn2)cc1,21.3,-15.7,0.1,0.8,2.3,87.0*
CCOC(=O)Nc1ccc2c(c1)N(C(=O)CN1CCN(C)CC1)c1ccccc1S2,21.6,-0.7,0.4,0.8,-3.5,57.6*
CCn1c(SCC(=O)N2CCCCC2C)nc2ccsc2c1=O (stereo not given),28.5,-3.4,0.9,0.7,0.0,11.5
COc1ccc(C(=O)NCC23C=CC(O2)C2C(=O)N(Cc4ccccc4)C(=O)C23)cc1 (stereo not given),34.2,2.6,0.4,0.7,1.0,62.1*
Cc1ccc(C(=O)OCc2cn3ccccc3n2)cc1,58.8*,-3.7,0.2,0.4,2.5,83.0*
CN1CCN(C(=O)c2ccc(N(Cc3ccc(Cl)cc3)S(C)(=O)=O)cc2)CC1,21.7,3.5,0.8,0.8,-1.7,24.1
CC(C)Cn1c(-c2ccc(Cl)cc2)cnc1SCC(=O)N1CCOCC1,23.2,x,0.7,0.8,x,30.9
O=c1c2ccccc2nnn1CSc1nnc(C2COc3ccccc3O2)n1-c1ccccc1 (stereo not given),89.7*,6.6,0.1,0.1,2.8,86.7*
COc1cnn(-c2cc(Oc3ccc(C)cc3)ncn2)c(=O)c1Cl,6.9,1.5,0.3,0.9,-5.8,74.0*
COCc1cc(C)nc(SCC(=O)Nc2ccc(C)c(C)c2)c1C#N,-1.8,x,0.6,1,x,40.6
c1ccc2c(c1)NC1(CCCCCC1)n1c-2nc2ccccc21,51.2*,14.0,0.8,0.5,-3.3,22.7
